Shn3 inh set2: reduction of Shn3 3'UTR firefly luciferase signal, primary screen, Schnurri-3 inhibitor project, cell-based, Clone20 osteoblasts, set 2; Clone20 osteoblast Shn3 3'UTR firefly luciferase, 24 h; inhibition, % at 12.5 µM; actives 0.52% (n = 360,000);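 active means mean inhibition of at least 75% with every replicate also reaching 75%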
EBV LMP1 NFkB: EBV LMP1-driven NF-kappaB luciferase reporter inhibitors, primary screen, cell-based, luminescence, single point; LMP1-induced NF-kappaB luciferase reporter cells; inhibition, % at 12.5 µM; actives 0.69% (n = 350,000); in the data active means inhibition above about 41%
TROY NFkB inh: inhibitors of TROY-driven NF-kB signaling, primary screen, Q293 LMP1-TROYcd cells, NF-kB luciferase, uHTS. Q293 LMP1-TROYcd NF-kB luciferase reporter, 4 h. inhibition, % at 10 µM. actives 0.98% (n = 360,000);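 active means compounds whose plate-normalised and pattern-corrected inhibition of the luciferase reporter signal at the single screening dose is 50% or more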
MITF TRPM1 inh: inhibitors of MITF-dependent TRPM1 promoter reporter, primary screen, cell-based, SK-MEL-5, single point, luciferase; AID 488899, 2010; inhibition, % at 12.5 µM; actives 0.83% (n = 330,000); SK-MEL-5 TRPM1 promoter luciferase, 24 h;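 active means mean inhibition across replicates of 60% or more, whatever share of single replicates reaches that level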
Peg3 promoter: Peg3 promoter-driven luciferase inhibitors, primary screen, cell-based, HeLa, luciferase luminescence | HeLa PEG-Prom luciferase reporter, overnight | inhibition, % at 20 µM | actives 1.7% (n = 360,000) | AID 588405, 2011;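 active means inhibition of at least 50% at 20 µM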
TWEAK-Fn14 inh: inhibitors of TWEAK-Fn14 signaling, primary screen, luciferase reporter cells, uHTS | TWEAK-stimulated Fn14 reporter cells, luciferase luminescence, 8 h | inhibition, % at 10 µM | actives 2% (n = 360,000) | AID 1159606, 2016; in the data active means inhibition above about 50%
Of the large screens only hits and unclear results are named; the others gave an inactive call; ! = repeats disagree. Hits are enriched below; roughly 4.1% of the tested compounds scored in any of these assays.

Cc1ccccc1NS(=O)(=O)c1ccc(C(=O)N2CCCC(C(F)(F)F)C2)cc1 (stereo not drawn)	none
COc1cc(N(C)C)c([N+](=O)[O-])cc1C(=O)N1CCN(Cc2ccccc2)CC1	EBV LMP1 NFkB 51
CC1(C)COC(c2ccc3c(c2)OCO3)OC1	none
c1ccc(Nc2nc3ccccc3n3cnnc23)cc1	none
COc1cc(OC)cc(C2=Cc3ccc(OC)cc3C(CC(C)=O)N2c2ccc(C#CC3(O)CCCCC3)cc2)c1 (stereo not drawn)	none (no result: Shn3 inh set2, EBV LMP1 NFkB, MITF TRPM1 inh, Peg3 promoter)
COc1ccc(CCNCC(O)COc2cccc(Br)c2)cc1 (stereo not drawn)	Peg3 promoter 74
COC(=O)c1cn[nH]c1NC(=S)Nc1ccc(Cl)c(Cl)c1	TROY NFkB inh 73, TWEAK-Fn14 inh 69
COc1ccccc1N1C(=O)CC(c2ccccc2)CC1=O	none
Cc1c(C(=O)NC2=NCCS2)oc2ccccc12	TWEAK-Fn14 inh 57
O=C(C[n+]1ccccc1)c1ccc(-c2ccccc2)cc1	none
CC(C)NC(=O)CN1C(=O)c2ccccc2S1(=O)=O	none
CCN(CC)CCCNc1ccc(-c2nnc(-c3ccc(OCC(C)C)cc3)o2)cn1	MITF TRPM1 inh 77, Peg3 promoter 113
O=c1c2ccccc2nc(-c2ccco2)n1Cc1ccccc1	none
Cc1csc(=O)n1CCC(=O)OCC(=O)N(C)c1c(N)n(Cc2ccccc2)c(=O)[nH]c1=O	none (no result: MITF TRPM1 inh)
COc1ccc(C(=O)Nn2c(SCC(=O)N3CCC(C)CC3)nc3ccccc3c2=O)cc1	EBV LMP1 NFkB 70, TROY NFkB inh 81, Peg3 promoter 68, TWEAK-Fn14 inh 97
CC(CN1CCN(CCOCCO)CC1)CN1c2ccccc2Sc2ccc(Cl)cc21 (stereo not drawn)	Peg3 promoter 101 (no result: MITF TRPM1 inh)
CC(C)C[C@H]1CNC(=S)N1C[C@H]1CCCN1C[C@H](Cc1ccccc1)N1C[C@H](Cc2ccc(O)cc2)N(CC2CCCCCC2)C1=S	Peg3 promoter 99 (no result: EBV LMP1 NFkB, MITF TRPM1 inh)
CC(Sc1nc(N)cc(=O)[nH]1)C(=O)NNC(=O)c1cccc(Cl)c1 (stereo not drawn)	none
O=c1[nH]c(C2CCN(S(=O)(=O)c3ccccc3C(F)(F)F)CC2)nc2c1nnn2Cc1ccccc1	TROY NFkB inh 50.7, Peg3 promoter 51.0
Cc1cccc2cccnc12	none
O=C(Nc1ccc(NC(=O)c2ccc([N+](=O)[O-])o2)cc1Cl)c1ccco1	none
O=C(CCCOc1ccccc1)N1CCCCC1	TROY NFkB inh 58, TWEAK-Fn14 inh 86
O=C(CSc1nc2ccccc2s1)Nc1ccc(Cl)c(S(=O)(=O)N2CCOCC2)c1	TWEAK-Fn14 inh 65
Cc1cc(C)c(NC(=O)CSc2nc3ccc(NC(=O)CSc4nnnn4Cc4ccccc4)cc3s2)c(C)c1	none
NC(=O)c1nc(-c2ccco2)nc2c1[nH]c(=O)n2-c1ccc(Cl)c(Cl)c1	Peg3 promoter 80
O=C(NNC(=O)C(c1ccccc1)c1ccccc1)c1ccccc1O	none (no result: MITF TRPM1 inh)
COc1ccccc1C=NN=Cc1ccccc1O	EBV LMP1 NFkB 83
CC(Nc1nc(-c2ccc(F)cc2)cs1)c1nc2cc(Cl)c(Cl)cc2n1CCOCCO (stereo not drawn)	TWEAK-Fn14 inh 51
C#Cc1cccc(Nc2nc(NCCOC)nc3ccsc23)c1	none (no result: EBV LMP1 NFkB, MITF TRPM1 inh)
COc1ccc(NC(=O)CSc2nnc3n2CCCCC3)cc1S(=O)(=O)N1CCOCC1	none
c1ccc2c(c1)OCC(c1csc3ncnc(N4CCCCC4)c13)O2 (stereo not drawn)	TWEAK-Fn14 inh 50
O=C(NCc1ccc(F)cc1)C1CCN(c2cnccn2)CC1	none
CCOc1cc(/C=C/C(=O)O)ccc1OCCO	none
Cc1ccc(-n2c(O)c(/C=C3/C(c4ccccc4)=Nc4ccccc43)c(=O)[nH]c2=O)cc1	TWEAK-Fn14 inh 70.6
Cc1c(C(C)C)c(=O)n(-c2ccc(S(=O)(=O)NCc3ccccc3)cc2)n1C	Shn3 inh set2 83.5
CCN(CC)CCNc1nc2nonc2nc1NCCN(CC)CC	none
CN(Cc1ccccc1)C(=O)c1ccc(Nc2nc(C(N)Cc3ccc(C(F)(F)F)cc3)cs2)nc1 (stereo not drawn)	Peg3 promoter 95 (no result: EBV LMP1 NFkB, MITF TRPM1 inh)
c1ccc(-c2noc(-c3cccc4ccccc34)n2)nc1	TWEAK-Fn14 inh 77
Cc1ccc(-c2ccc(=O)n(CCC(=O)NCCN3CCCCC3C)n2)cc1 (stereo not drawn)	TWEAK-Fn14 inh 87 (no result: TROY NFkB inh)
NC(N)=N/N=C/c1ccccc1	none
CC(=O)c1c(C)[nH]c(C(=O)NCc2ccccc2F)c1C	TWEAK-Fn14 inh 54.3
CC(C)(C)S(=O)N1Cc2cc(C(=O)NCC(F)(F)F)nc(-c3cccc(-c4cccc(F)c4)c3)c2[C@@H]1CCO (stereo partly drawn)	Peg3 promoter 69.3, TWEAK-Fn14 inh 53.0 (no result: EBV LMP1 NFkB, MITF TRPM1 inh)
Cc1csc(CNc2ncnc3ccc(-c4ccoc4)cc23)c1	TROY NFkB inh 54, TWEAK-Fn14 inh 90
COc1cc(NC(=O)CCC(=O)c2cccs2)cc(OC)c1	none
Cc1cccnc1NC(=O)c1ccc(OCc2c(C)noc2C)cc1	none
O=c1[nH]c(C2CCCN(S(=O)(=O)c3cccc(Cl)c3)C2)nc2c1nnn2Cc1ccc2c(c1)OCCO2 (stereo not drawn)	Peg3 promoter 51.0
Cc1ccc(-c2ccc(CN3C(C(C)C)C(=O)N(Cc4cn(Cc5ccco5)nn4)CCS3(=O)=O)cc2)cc1 (stereo not drawn)	Peg3 promoter 56 (no result: MITF TRPM1 inh)
CC1CCc2nc(NC(=O)CSc3nc4ccccc4o3)sc2C1 (stereo not drawn)	TROY NFkB inh 86, TWEAK-Fn14 inh 93
CC1CN(CCCCSc2ccc(Cl)cc2)CC(C)O1 (stereo not drawn)	TWEAK-Fn14 inh 89.6
COc1ccccc1COCC(O)CNCCc1ccc(C(F)(F)F)cc1 (stereo not drawn)	none
CC(C)CC(OC(=O)CC1Sc2ccccc2NC1=O)C(=O)NC1CCCC1 (stereo not drawn)	none
COc1ccc(CC(N)c2csc(Nc3nncc4ccccc34)n2)cc1 (stereo not drawn)	Peg3 promoter 121 (no result: EBV LMP1 NFkB, MITF TRPM1 inh)
O=C(NCCc1c[nH]c2ccccc12)OCCCCOC(=O)NCCc1c[nH]c2ccccc12	TROY NFkB inh 71, TWEAK-Fn14 inh 74
CCc1ccc(-n2c(C)n[nH]c2=S)cc1	none
c1cc2c(cc1Nc1nc(-c3ccc4c(c3)OCO4)cs1)OCCO2	TWEAK-Fn14 inh 56
COCCn1c(SCC(=O)NNC(=O)c2ccccc2)nc2ccccc2c1=O	TROY NFkB inh 80
C/C(=N\NC(=O)c1ccccc1NC(=O)c1ccc(Cl)cc1)c1ccncc1	EBV LMP1 NFkB 54, Peg3 promoter 64
